From PubChem BioAssay AID504725 (Broad Institute, 2011)
Measured potencies and affinities stand elsewhere.

biological target: KSHV LANA C-terminal domain (residues 932-1162) binding to LBS DNA (UniProt O40947); experiment: inhibitors of C-LANA binding to LBS DNA, dose response, biochemical, fluorescence polarization, cherry-picked samples (AID 504725); details: MBP-C-LANA / FAM-LBS DNA fluorescence polarization, percent change from plate compound-well median; series mostly up to 35 µM; activity change, negative = inhibition: at the top concentration

Activity change, negative = inhibition, inactive:
CCN(C(=O)c1cccc(S(=O)(=O)N2CCc3ccccc32)c1)C1CCS(=O)(=O)C1 (stereo not drawn) -0.651%, COc1ccc(-c2cc(C(F)(F)F)n3ncc(C(=O)N4CCCCC4c4cccnc4)c3n2)cc1 (stereo not drawn) 1.27%, N#CCCN(CCC#N)C(=O)C1c2ccccc2Oc2ccccc21 -7.45%, CCOC(=O)N1CCN(C(=S)NC(=O)c2cccc(OC)c2)CC1 -2.68%, O=C(Nc1ccccc1F)c1coc(=O)c(Br)c1 0.139%, COc1ccccc1CNC(=O)CCS(=O)(=O)c1cccs1 0.006%, COc1cccc(NC(=O)CN(C)C(=O)c2cc3ccccc3cc2OC)c1 1.7%, CCCc1nc(SC)[nH]c(=O)c1C -1.44%, COc1ccc(NS(=O)(=O)c2cccc3ccccc23)cc1 1.39%, O=C(O)c1ccccc1NC(=O)c1cc(-c2ccccc2)nc2ccccc12 -0.076%, CCOC(=O)c1ccccc1Nc1cc(C)nc2nc(C)nn12 -0.772%, CN1CCc2c(sc(NC(=O)c3ccc4ccccc4c3)c2C(N)=O)C1 6.69%, CN(C)C(=O)c1ccc(NC(=O)COC(=O)C2(c3ccccc3)CCCC2)cc1 0.523%, COc1ccc(-c2cc(C(=O)N(C)CCc3ccc(OC)c(OC)c3)c3ccccc3n2)cc1 0.133%, COc1cccc(OCCNc2ccc([N+](=O)[O-])cn2)c1 2.33%, COC(=O)C1=COC(C)C2CN3CCc4c([nH]c5ccccc45)C3CC12 (stereo not drawn) 0.07%, CC(=O)OCCCn1c(C)[n+](C)c2cc(Cl)c(Cl)cc21 2.61%, COc1ccc(Cl)cc1C(=O)NNC(=O)c1cc2ccccc2o1 0.508%
